Screening results (PubChem)
This is one part of a sample in which hits are shown more often than they occur.
TDP1 cell CPT: growth inhibition of DT40 Tdp1-/-;hTDP1 cells with camptothecin (screen for TDP1 inhibitors) | chicken DT40 Tdp1-/-;hTDP1 cells + 20 nM CPT, ATP luminescence, 48 h | Potency, µM (highest dose often 46.2 µM), for the others: top-dose activity change, negative = growth inhibition, actives largely listed as inhibitors | 420,000 tested, 12% active | AID 686979; note: potency is the fitted concentration of half-maximal effect; nearly all actives have a fitted effect of over 55% in size
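Cell growth measured by CellTiter-Glo luminescence after a minimum 48 h, 37 C compound exposure with 20 nM CPT in Tdp1-knockout DT40 cells stably expressing hTDP1, seeded 400/well; qHTS titration format.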
IL1B secr inh: blocks inflammasome-driven IL-1 beta release | THP-1 LPS/ATP IL-1B secretion, AlphaLISA, 16 h; stronger effect = lower value | activity change, % at 57.5 µM | 360,000 tested, 4.7% active | AID 743279; in the data active = activity change below about -50%; inconclusive = mostly about -30% to -49%
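Secreted IL-1B measured by AlphaLISA bead assay after 16 h compound exposure of THP-1 cells; compounds (final up to 57.5 uM) added 1 h before LPS (250 ng/mL) and ATP (1.25 mM) stimulation; lower signal means less secretion.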
DT40 TDP1 no CPT: qHTS for Inhibitors of human tyrosyl-DNA phosphodiesterase 1 (TDP1): qHTS in cells in absence of CPT. DT40 Tdp1-/- hTDP1 cells, no CPT, ATP luminescence, 48 h. Potency, µM (doses to about 46.2 µM), for inactives: at the highest dose activity change, negative = growth inhibition, usual class: inhibitors. 420,000 tested, 15% active. AID 686978, 2013; note: potency is the fitted concentration of half-maximal effect; nearly all actives have a fitted effect of over 55% in size
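Compound effects on proliferation are scored in DT40 Tdp1-/-;hTDP1 cells in the absence of CPT. ATP levels (CellTiter-Glo luminescence) are recorded after a ≥48 hr, 37 °C incubation.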
12-LOX inh: inhibitors of human 12S-lipoxygenase ALOX12 | P18054 | purified 12hLO, xylenol orange hydroperoxide absorbance | Potency, µM (series often up to 108 µM), for inactives: at the highest dose activity change, negative = inhibition, usual class: inhibitors | 580,000 tested, 1.1% active; note: potency is the fitted concentration of half-maximal effect
Target sequence (P18054 whole entry, looked up): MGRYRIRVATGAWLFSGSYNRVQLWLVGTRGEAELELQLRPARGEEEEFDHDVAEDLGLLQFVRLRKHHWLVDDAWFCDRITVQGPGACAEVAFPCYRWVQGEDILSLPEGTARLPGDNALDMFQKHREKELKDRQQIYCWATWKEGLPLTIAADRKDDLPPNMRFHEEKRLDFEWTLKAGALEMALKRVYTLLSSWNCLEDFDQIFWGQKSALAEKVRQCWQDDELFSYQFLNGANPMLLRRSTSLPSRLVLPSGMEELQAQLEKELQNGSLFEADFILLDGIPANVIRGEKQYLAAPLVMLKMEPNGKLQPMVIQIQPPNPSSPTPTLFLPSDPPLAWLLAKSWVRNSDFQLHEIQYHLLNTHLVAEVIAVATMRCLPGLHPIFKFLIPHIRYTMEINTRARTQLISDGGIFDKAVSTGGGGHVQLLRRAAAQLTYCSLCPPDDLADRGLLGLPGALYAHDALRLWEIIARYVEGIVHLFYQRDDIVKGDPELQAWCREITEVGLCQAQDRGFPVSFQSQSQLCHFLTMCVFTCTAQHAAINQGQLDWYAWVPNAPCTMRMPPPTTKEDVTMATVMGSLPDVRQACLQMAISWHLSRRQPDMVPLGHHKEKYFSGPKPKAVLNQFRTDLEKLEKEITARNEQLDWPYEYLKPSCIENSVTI
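Purified human 12hLO at 150 nM in 25 mM Hepes, 0.01% Triton X-100, pH 7.0, preincubated 15 min at room temperature with compound. Reaction started with 40 uM arachidonic acid, 30 min at room temperature. Hydroperoxide measured by Fe-xylenol orange, 573/405 nm absorbance ratio.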
HT1080NT lethal: kills 2HG-producing HT-1080-NT fibrosarcoma cells. HT-1080-NT fibrosarcoma viability, CellTiter-Glo ATP luminescence, 48 h. Potency, µM (highest dose often 46.1 µM), without a hit: at the highest dose activity, negative = less viability, usual class: cytotoxic. 360,000 tested, 1.6% active;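 note: NT is the 2HG producing partner of a matched IDH1 knockdown line; potency is the fitted concentration of half-maximal effect; 0% = DMSO-treated cells and -100% = media-only wells without cells; nearly all actives have a fitted effect of over 55% in size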
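Viability of the 2HG-overproducing fibrosarcoma line after 48 hours of compound exposure at 37 degrees C was determined by luminescence with CellTiter-Glo, and concentration-effect curves were then fitted and categorized.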
HT1080 IDH1KD tx: HT-1080 IDH1 knockdown cell toxicity (counter line) | Potency, µM (top dose mostly 46.1 µM), for the others: top-dose activity, negative = toxicity, most hits filed as cytotoxic | HT-1080 IDH1 knockdown viability, ATP luminescence, 48 h | 360,000 tested, 2% active;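 note: potency is the fitted concentration of half-maximal effect; 0% = DMSO wells and -100% = cell-free medium wells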
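Viability of IDH1-knockdown HT-1080 fibrosarcoma cells was assessed by CellTiter-Glo after 48 h at 37 °C with titrated compound; concentration-effect curves were classified by fit quality and response size.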
* marks the source's active call; other numbers are inactive results; ? = inconclusive; · = no result given; [ ] = dose if it differs, or a comment. Unless noted, calls come from the whole dose curve; as a rule, active = well fitted curve in the direction sought with a large enough effect; inconclusive = small, poorly fitted or top-dose-only effect, or another doubt; inactive = no such curve, though single readings can be large; an effect the other way counts as inactive or inconclusive. Unless noted, % is set by controls: 0 for no effect and ±100 for the full control effect.

SMILES | TDP1 cell CPT | IL1B secr inh | DT40 TDP1 no CPT | 12-LOX inh | HT1080NT lethal | HT1080 IDH1KD tx
CCOc1ccccc1NC(=O)CN1C(=O)C(c2ccccc2)=NC12CCCCCC2 | · | · | · | -14% | · | ·
COc1ccccc1/C=N/NC(=O)c1cc2c(ccc3ccccc32)o1 | 16µM* | -9 | ? | 0% | -3% | 19%
O=C(NC1CCN(C(=O)N2CC3CC(C2)[C@H]2CCCC(=O)N2C3)CC1)c1n[nH]c2ccccc12 (some centres not stated) | · | · | · | 23% | · | ·
COc1ccc(NC(=O)C2(C)Cc3c(-c4ccc5c(c4)OCO5)ccnc3O2)cc1OC (configuration not stated) | ? | 2 | ? | ? | -28% | ?
COc1cccc2sc(Nc3nnc(-c4cccs4)o3)nc12 | 3.7µM* | 75 | 8.2µM* | -3% | -29% | ?
Oc1ccc(Nc2nc(-c3ccc(O)cc3)cs2)cc1 | 11µM* | ? | 5µM* | ? | ? | ?
CC(NC(=O)COC(=O)c1cc(NS(=O)(=O)c2ccc(Cl)c([N+](=O)[O-])c2)ccc1O)C1CC2CCC1C2 (configuration not stated) | ? | -107* | ? | -12% | ? | ?
CCn1c(-c2cccc(Cl)c2)n[nH]c1=S | -25% | 31 | 1% | 28µM* | 16% | 5%
OC(C#CCN1CCCCC1)(c1ccccc1)c1ccccc1 | ? | -5 | ? | 3% | -3% | -2%
CCN(CC)c1ccc(S(=O)(=O)N2CCOCC2)cc1NC(=O)CSC(=S)N1CCCC1 | 18µM* | ? | 10µM* | -9% | -11% | 0%
CCOc1ccccc1NC(=O)CSc1n[nH]c(=O)n1-c1ccccc1 | ? | 14 | ? | 0% | 5% | 7%
CCn1nnnc1Sc1nc(C)nc2scc(-c3ccccc3)c12 | ? | · | 8.9µM* | · | · | ·
CSc1ccc(CNCCCSc2ncccn2)cc1 | ? | -68* | -22% | -24% | -7% | -16%
CCOC(=O)c1ccc(NC(=S)NCc2ccc(S(N)(=O)=O)cc2)cc1 | -12% | -27 | 11% | -2% | 1% | 2%
Cc1nn2c(nc(N3CCOCC3)c3ccccc32)c1C=C(C#N)C#N | -6% | 0 | -29% | -3% | 1% | 0%
CCOc1ccccc1NC(=O)CN1c2ccccc2S(=O)(=O)c2ccccc21 | 26µM* | · | ? | -8% | · | ·
CCOc1ccccc1NS(=O)(=O)c1ccc2c(c1)oc(=O)n2C | -20% | · | -19% | -16% | · | ·
Cn1c(=O)oc2cc(S(=O)(=O)NCc3ccc(C(=O)O)cc3)ccc21 | -4% | 28 | 0% | 2% | 0% | -4%
COc1cc(OC)cc(C(=O)NCC2CCCN(Cc3ccc(SC)cc3)C2)c1 (configuration not stated) | ? | ? | 16µM* | -15% | -6% | -2%
CC(=O)Nc1ccc(CN2C(=O)OC3(CCN(C(=O)COc4ccccc4)CC3)C2(C)c2ccccc2)cc1 (configuration not stated) | · | · | · | 14% | · | ·
COc1ccc(-c2cc(=O)n(-c3ccc(OC)cc3)[nH]2)cc1 | · | · | · | 10% | · | ·
CCOc1ccc(-c2cc3c(=O)n(CCNC(=O)C4(c5ccccc5)CC4)ccn3n2)cc1 | · | · | · | 22% | · | ·
C=CCn1c(=O)[nH]c2cc(C(=O)N3CCN(c4cccc(Cl)c4)CC3)ccc2c1=O | 9.2µM* | -3 | 7.3µM* | ? | -1% | -1%
Cc1cnc(NC(=O)c2csc(NCCC(C)C)n2)s1 | · | · | · | 46% | · | ·
COc1cccc(OCC(O)CN(CCO)Cc2ccccc2)c1 (configuration not stated) | -20% | 22 | -21% | -11% | -6% | 0%
SMILES | TDP1 cell CPT | IL1B secr inh | DT40 TDP1 no CPT | 12-LOX inh | HT1080NT lethal | HT1080 IDH1KD tx
CC(C)(C)OC(=O)NCCCC[C@H](NC(=O)c1[nH]cnc1C(=O)Nc1ccccc1)C(=O)OC(C)(C)C | 15µM* | ? | 23µM* | 6% | -30% | ?
COc1cccc(CC(=O)N2CCC3(CC2)N=C(c2ccccc2)NO3)c1 | · | · | · | 18% | · | ·
Cc1cc(S(=O)(=O)NC2CCCC2)ccc1F | -13% | 13 | ? | -12% | 0% | -3%
N#Cc1c(Cl)nc2c(c1C#N)CCCC2 | 6% | -4 | 18µM* | ? | 3% | -3%
CC[C@@]1(C(=O)O)C[C@H](C(=O)NC(CO)CO)[C@H](c2ccc(OC)cc2)N1C | · | · | · | 14% | · | ·
COc1ccc(-c2cc(N3CCCN(C(=O)Cc4cccc(F)c4)CC3)n[nH]2)cc1 | · | · | · | 46% | · | ·
Nc1ccnc(=O)[nH]1 | -9% | 22 | 6% | -2% | ? | 6%
COc1ccc(S(=O)(=O)N2CCCCC2c2cc(C(=O)Nc3ccccc3)no2)cc1 (configuration not stated) | -18% | 0 | -25% | 0% | ? | 4%
CCOc1ccc(S(=O)(=O)N2CCC(C(=O)NCc3ccncc3)CC2)cc1 | -1% | 0 | -11% | 128% | -4% | -1%
Nc1cc(=O)n(Cc2ccccc2)c(N)c1C(=O)NCc1ccccc1 | · | · | · | -2% | · | ·
c1cncc(-c2nc(NCc3ccc4c(c3)OCO4)c3ccccc3n2)c1 | ? | -5 | 21µM* | 3% | 1% | -12%
COc1cc(NC(=O)Cn2ncc(Cl)c(Cl)c2=O)c(C)cc1[N+](=O)[O-] | 2.9µM* | -95* | 4.6µM* | 0% | 7.3µM* | 2.6µM*
COc1ccc(NC(=O)/C=N/O)cc1 | 0% | 20 | 3% | -2% | -13% | 7%
CCOC(=O)c1c(C(F)(F)C(F)(F)C(F)(F)C(F)(F)F)n[nH]c1C | ? | 19 | -22% | -10% | -13% | -15%
O=C(NCCc1ccc(Cl)cc1)c1cnc2sc(N3CCCC3)nn2c1=O | 6.5µM* | · | 4.1µM* | -23% | · | ·
Clc1cccc(CNc2nc(-c3cccnc3)nc3ccccc23)c1 | ? | -17 | ? | -6% | -30% | ?
CC(=O)c1cccc(NC(=O)CSc2nc(N3CCCCC3)nc(N3CCCCC3)n2)c1 | -1% | 19 | 26µM* | -7% | -4% | 27%
CN(C)Cc1cc(C(C)(C)c2cc(CN(C)C)c(O)c(CN(C)C)c2)cc(CN(C)C)c1O | -10% | -62* | -15% | 0% | -8% | -13%
COc1cc(C(=O)NCC(c2ccco2)N2CCc3ccccc32)cc(OC)c1OC (configuration not stated) | ? | 0 | 9.2µM* | ? | -18% | -5%
